Data taken from PubChem BioAssay (EPA / NIEHS).
Activity calls are given as the source filed them. Rule for the calls: active = hit-call score of the fitted dose curve at least 0.9, where 1 is the maximum; inactive = score below 0.9.

Key:
[1] = ATG_CRE_CIS: Attagene CIS-FACTORIAL HepG2 Assay for human cAMP Responsive Element (CRE) binding protein 3 (AID 2282926); details: HepG2 CRE cis-reporter, Attagene multiplexed mRNA; actives raise or lower the signal
Method in brief: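 Endogenous CRE-binding activity in HepG2 is reported through a cis-regulated transfected reporter. Following a day of exposure, mRNA levels are determined by reverse transcription PCR and fluorescent fragment analysis; fits run in both directions versus DMSO.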

[2] = target: CCAAT/enhancer-binding protein beta (Homo sapiens) (UniProt P17676); assay: ATG_C_EBP_CIS: Attagene CIS-FACTORIAL HepG2 Assay for human CCAAT/Enhancer Binding Protein (C/EBP) beta (AID 2282927); details: HepG2 Attagene cis-factorial transcription factor reporter; actives raise or lower the signal
Method in brief: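 Transiently transfected HepG2 (MRTU library, endogenous TF-driven promoters); 24 h dosing; total RNA → oligo(dT) RT → PCR → 6-FAM primer extension → HpaI digest → CE; fit bidirectionally vs DMSO.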

[3] = ATG_CMV_CIS: Attagene CIS-FACTORIAL HepG2 Assay for human CMV (Internal Marker) (AID 2282928); details: HepG2 CMV promoter reporter, transcription factor profiling; actives raise or lower the signal;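 note: endpoint acts as a background internal control marker rather than a target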
Method in brief: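 After transient transfection of HepG2 with reporter transcription units driven by cis-regulatory promoters, cells receive test chemical for 24 h. Labeled reporter amplicons, digested with HpaI, are sized and quantified by capillary electrophoresis against DMSO.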

[4] = ATG_DR4_LXR_CIS: Attagene CIS-FACTORIAL HepG2 Assay for human Liver X Receptor (LXR), DR4 submotif (AID 2282929); details: HepG2 Attagene DR4 cis-reporter, mRNA transcription; actives raise or lower the signal
Method in brief: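 Readout: reporter transcript fluorescence after RT-PCR and capillary electrophoresis, fitted bidirectionally against DMSO controls. Human HepG2 liver cells carried transiently transfected multiplexed reporter constructs; endogenous transcription factor activity measured 24 h post-dosing.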

[5] = target: Aryl hydrocarbon receptor (Homo sapiens) (UniProt P35869); assay: ATG_Ahr_CIS: Attagene CIS-FACTORIAL HepG2 Assay for human Aryl Hydrocarbon Receptor (Ahr) (AID 2282930); details: HepG2 AhR cis-factorial reporter transcription; actives raise or lower the signal
Method in brief: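 Read-out: reporter mRNA quantified by RT-PCR with fluorescent primer extension and capillary electrophoresis. Human HepG2 liver cells carried transfected cis-promoter reporter units and were exposed to chemical for 24 h; gain or loss fitted relative to DMSO.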

[6] = ATG_AP_1_CIS: Attagene CIS-FACTORIAL HepG2 Assay for human Activator Protein 1 (AP-1) (AID 2282931); details: HepG2 Attagene cis-factorial AP-1 reporter mRNA; actives raise or lower the signal
Method in brief: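 Reporter transcripts were measured 24 h after dosing by RT-PCR and capillary electrophoresis of fluorescent fragments. Cells: HepG2 carrying transfected cis-regulated reporter constructs reading endogenous factor activity. Gain or loss fitted against DMSO.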

[7] = ATG_AP_2_CIS: Attagene CIS-FACTORIAL HepG2 Assay for human Activator Protein 2 (AP-2) (AID 2282932); details: HepG2 AP-2 cis-reporter, Attagene transcription factor profiling; actives raise or lower the signal
Method in brief: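 HepG2 cells transiently transfected with cis-element reporter units and exposed for 24 h. Reporter mRNA measured by RT-PCR, FAM labelling, HpaI digestion and capillary electrophoresis. Changes in either direction fitted relative to DMSO.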

[8] = ATG_BRE_CIS: Attagene CIS-FACTORIAL HepG2 Assay for human Bone Morphogenetic Protein (BMP) Response Element (BRE) (AID 2282933); details: HepG2 BMP response element reporter, Attagene transcription factor profiling; actives raise or lower the signal
Method in brief: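 Fluorescence-labelled reporter cDNA fragments, separated by capillary electrophoresis, gave the signal for this component of a 52-readout multiplex. HepG2 cells were transfected, exposed to chemicals for 24 h, and compared with DMSO using bidirectional fitting.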

[9] = target: Retinoic acid receptor alpha (Homo sapiens) (UniProt P10276); assay: ATG_DR5_RAR_CIS: Attagene CIS-FACTORIAL HepG2 Assay for human Retinoic Acid Receptor Alpha (RARE), DR5 submotif (AID 2282934); details: HepG2 Attagene cis-factorial RARE DR5 reporter, mRNA; actives raise or lower the signal;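 for AC50: reporter responds to endogenous RAR alpha beta and gamma in HepG2 not RARA alone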
Method in brief: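 Read-out: DR5-driven reporter transcript measured by RT-PCR, 6-FAM primer extension, HpaI digest and capillary electrophoresis. Human HepG2 liver cells carry transiently transfected cis-element reporter constructs; dosing lasts 24 h. Gain or loss of signal fitted against DMSO baseline.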

[10] = target: Transcription factor E2F1 (Homo sapiens) (UniProt Q01094); assay: ATG_E2F_CIS: Attagene CIS-FACTORIAL HepG2 Assay for human E2F Transcription Factor 1 (AID 2282935); details: HepG2 Attagene cis-reporter, E2F reporter RNA transcripts; actives raise or lower the signal
Method in brief: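 Endogenous E2F1 activity read through cis-promoter reporter units transfected into HepG2. After 24 h compound treatment, reporter mRNA measured by RT-PCR, HpaI digestion and capillary electrophoresis. Bidirectional fit versus DMSO.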

[11] = ATG_E_Box_CIS: Attagene CIS-FACTORIAL HepG2 Assay for human Enhancer Box (E-box) (AID 2282936); details: HepG2 E-box cis-reporter transcription, actives raise or lower the signal
Method in brief: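 HepG2 cells transiently transfected with multiplexed cis-element reporter units, dosed 24 h; reporter mRNA quantified by RT-PCR, 6-FAM labelling, HpaI digestion and capillary electrophoresis. E-box (USF1) signal fitted bidirectionally vs DMSO.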

[12] = ATG_M_61_CIS: Attagene CIS-FACTORIAL HepG2 Assay for M61 Transcription Factor (Internal Marker) (AID 2282937); details: HepG2 Attagene CIS-FACTORIAL M61 internal marker reporter; actives raise or lower the signal
Method in brief: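 Readout: fluorescent reporter mRNA fragments resolved by capillary electrophoresis after RT-PCR. Transiently transfected human HepG2 cells carried MRTU constructs reporting endogenous TF activity; 24 h chemical exposure; gain or loss of signal fitted relative to DMSO.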

[13] = ATG_EGR_CIS: Attagene CIS-FACTORIAL HepG2 Assay for human Early Growth Response 1 (EGR1) (AID 2282938); details: HepG2 Attagene CIS-FACTORIAL EGR reporter mRNA; actives raise or lower the signal
Method in brief: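 Read-out: fluorescent reporter-mRNA fragments resolved by capillary electrophoresis after RT-PCR, 24 h post-dose in transiently transfected HepG2. Endogenous transcription-factor activity reported via cis-element-regulated reporter units; gain or loss fitted relative to DMSO.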

[14] = ATG_M_19_CIS: Attagene CIS-FACTORIAL HepG2 Assay for M19 Transcription Factor (Internal Marker) (AID 2282939); details: HepG2 Attagene CIS-FACTORIAL M19 internal marker reporter; actives raise or lower the signal
Method in brief: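 HepG2, MRTU transient transfection, 24 h dosing. Total RNA → RT-PCR → 6-FAM primer extension → HpaI digest → CE fluorescence. Bidirectional curve fit, DMSO negative control.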

[15] = ATG_ERE_CIS: Attagene CIS-FACTORIAL HepG2 Assay for Estrogen Response Element (ERE) (AID 2282940); details: HepG2 ERE cis-reporter, Attagene RNA transcript; actives raise or lower the signal
Method in brief: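 After a 24 h chemical treatment, RNA from reporter-transfected HepG2 cells is reverse-transcribed, PCR-amplified and fluorescently labelled. Fragments separated by capillary electrophoresis give reporter signal; DMSO serves as negative control.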

[16] = ATG_Ets_CIS: Attagene CIS-FACTORIAL HepG2 Assay for human Erythroblast Transformation Specific (ETS) (AID 2282941); details: HepG2 ETS cis-reporter transcription, actives raise or lower the signal
Method in brief: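 Human HepG2 hepatoma cells were transiently transfected with promoter-driven reporter constructs and treated for 24 hours. Reporter transcripts were quantified by RT-PCR with fluorescent primer extension; bidirectional curve fitting used DMSO as reference.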

[17] = target: Hepatocyte nuclear factor 3-beta (Homo sapiens) (UniProt Q9Y261); assay: ATG_FoxA2_CIS: Attagene CIS-FACTORIAL HepG2 Assay for human Forkhead box A2 (FOXA2) (AID 2282942); details: HepG2 cis-reporter transcription factor activity, 24 h; actives raise or lower the signal
Method in brief: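 Readout: fluorescent reporter transcripts resolved by capillary electrophoresis after RT-PCR. Transiently transfected HepG2, 24 h compound exposure, endogenous TF activity at cis promoter elements. Gain or loss of signal fitted relative to DMSO.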

[18] = ATG_FoxO_CIS: Attagene CIS-FACTORIAL HepG2 Assay for human Forkhead box O (FoxO) (AID 2282943); details: HepG2 Attagene cis-reporter, FoxO element, mRNA; actives raise or lower the signal
Method in brief: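 Read-out: fluorescence of 6-FAM-labelled reporter cDNA fragments resolved by capillary electrophoresis. Transiently transfected HepG2 cells were dosed for 24 h; activity fitted in both directions relative to DMSO controls.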

[19] = ATG_GATA_CIS: Attagene CIS-FACTORIAL HepG2 Assay for human GATA Binding Protein (AID 2282944); details: HepG2 GATA cis-element reporter, Attagene multiplex mRNA; actives raise or lower the signal
Method in brief: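 Cells: HepG2, transiently transfected with cis-regulated reporter transcription units. Exposure: 24 h. Detection: RT-PCR plus capillary electrophoresis of FAM-labeled fragments. Analysis: bidirectional, DMSO as baseline.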

Chain of CCAAT/enhancer-binding protein beta (Homo sapiens) (P17676 whole entry, looked up): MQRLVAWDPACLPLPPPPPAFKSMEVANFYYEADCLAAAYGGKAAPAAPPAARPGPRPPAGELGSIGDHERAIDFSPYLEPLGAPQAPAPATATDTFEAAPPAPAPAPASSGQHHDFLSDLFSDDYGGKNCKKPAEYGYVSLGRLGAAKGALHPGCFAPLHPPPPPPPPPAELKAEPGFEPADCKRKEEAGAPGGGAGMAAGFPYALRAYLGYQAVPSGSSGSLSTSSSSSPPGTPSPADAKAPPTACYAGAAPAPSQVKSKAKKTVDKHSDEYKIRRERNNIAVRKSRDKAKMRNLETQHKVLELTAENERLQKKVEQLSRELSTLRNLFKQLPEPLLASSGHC
Chain of Hepatocyte nuclear factor 3-beta (Homo sapiens) (Q9Y261 whole entry, looked up): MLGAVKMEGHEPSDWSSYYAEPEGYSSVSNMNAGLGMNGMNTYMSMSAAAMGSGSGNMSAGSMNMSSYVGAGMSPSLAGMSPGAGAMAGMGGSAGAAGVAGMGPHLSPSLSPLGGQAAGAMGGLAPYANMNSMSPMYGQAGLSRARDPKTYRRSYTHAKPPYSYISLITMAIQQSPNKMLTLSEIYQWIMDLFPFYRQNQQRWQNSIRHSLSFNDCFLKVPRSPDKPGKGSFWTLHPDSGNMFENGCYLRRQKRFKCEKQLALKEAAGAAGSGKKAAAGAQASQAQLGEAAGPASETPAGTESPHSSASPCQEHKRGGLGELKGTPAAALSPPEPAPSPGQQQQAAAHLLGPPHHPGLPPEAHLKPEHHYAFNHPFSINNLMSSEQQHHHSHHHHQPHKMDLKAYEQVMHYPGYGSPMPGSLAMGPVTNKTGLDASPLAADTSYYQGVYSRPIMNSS
Chain of Transcription factor E2F1 (Homo sapiens) (Q01094 whole entry, looked up): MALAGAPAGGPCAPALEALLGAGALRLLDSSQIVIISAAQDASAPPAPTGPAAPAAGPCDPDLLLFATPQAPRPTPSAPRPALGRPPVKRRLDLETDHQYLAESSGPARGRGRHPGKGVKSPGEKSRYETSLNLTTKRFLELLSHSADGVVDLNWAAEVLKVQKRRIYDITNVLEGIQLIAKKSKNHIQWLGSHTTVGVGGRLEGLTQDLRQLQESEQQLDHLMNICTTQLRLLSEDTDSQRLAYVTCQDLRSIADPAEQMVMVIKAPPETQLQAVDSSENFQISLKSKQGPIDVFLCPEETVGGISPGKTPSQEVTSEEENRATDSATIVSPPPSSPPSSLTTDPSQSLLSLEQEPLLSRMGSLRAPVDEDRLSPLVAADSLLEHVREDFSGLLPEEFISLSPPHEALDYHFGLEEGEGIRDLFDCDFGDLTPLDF
Chain of Retinoic acid receptor alpha (Homo sapiens) (P10276 whole entry, looked up): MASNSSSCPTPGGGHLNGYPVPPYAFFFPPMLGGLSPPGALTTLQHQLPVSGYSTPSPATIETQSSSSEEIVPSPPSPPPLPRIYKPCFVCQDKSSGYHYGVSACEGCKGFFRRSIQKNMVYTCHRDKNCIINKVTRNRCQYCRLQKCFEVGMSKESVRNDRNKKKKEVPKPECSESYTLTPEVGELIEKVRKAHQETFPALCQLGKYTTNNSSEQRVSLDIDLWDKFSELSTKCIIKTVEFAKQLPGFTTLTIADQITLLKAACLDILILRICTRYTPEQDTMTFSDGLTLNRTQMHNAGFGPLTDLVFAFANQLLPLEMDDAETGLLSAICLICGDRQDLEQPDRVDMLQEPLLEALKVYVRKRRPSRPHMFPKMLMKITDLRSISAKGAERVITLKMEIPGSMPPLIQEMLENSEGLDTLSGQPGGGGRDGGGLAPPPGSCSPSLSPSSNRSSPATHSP
Chain of Aryl hydrocarbon receptor (Homo sapiens) (P35869 whole entry, looked up): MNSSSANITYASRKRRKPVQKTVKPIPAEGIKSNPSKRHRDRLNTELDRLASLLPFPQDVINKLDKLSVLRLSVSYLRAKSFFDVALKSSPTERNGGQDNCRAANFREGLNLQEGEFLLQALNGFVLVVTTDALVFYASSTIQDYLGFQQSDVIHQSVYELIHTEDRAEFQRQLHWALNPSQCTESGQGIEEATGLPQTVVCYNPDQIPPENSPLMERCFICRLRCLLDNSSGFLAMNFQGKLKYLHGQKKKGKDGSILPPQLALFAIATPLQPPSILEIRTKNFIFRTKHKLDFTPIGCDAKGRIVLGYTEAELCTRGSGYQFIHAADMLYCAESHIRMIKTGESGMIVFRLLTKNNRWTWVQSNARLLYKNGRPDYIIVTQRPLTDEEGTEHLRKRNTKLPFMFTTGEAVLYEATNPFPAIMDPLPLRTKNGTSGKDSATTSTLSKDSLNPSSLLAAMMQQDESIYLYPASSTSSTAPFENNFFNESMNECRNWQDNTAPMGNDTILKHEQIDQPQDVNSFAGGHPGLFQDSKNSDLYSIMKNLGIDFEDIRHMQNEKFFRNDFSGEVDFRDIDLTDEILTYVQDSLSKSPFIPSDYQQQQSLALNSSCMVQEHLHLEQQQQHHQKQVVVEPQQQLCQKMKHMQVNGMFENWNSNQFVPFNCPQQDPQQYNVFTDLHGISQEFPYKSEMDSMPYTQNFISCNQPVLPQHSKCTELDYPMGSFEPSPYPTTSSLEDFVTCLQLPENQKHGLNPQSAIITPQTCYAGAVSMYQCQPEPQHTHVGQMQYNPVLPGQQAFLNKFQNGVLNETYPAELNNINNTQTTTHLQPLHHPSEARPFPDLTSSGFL

CC(C)Oc1cc(-n2nc(C(C)(C)C)oc2=O)c(Cl)cc1Cl
outcome [1]: inactive | outcome [2]: inactive | AC50 [3]: 6.05 µM (active) | outcome [4]: inactive | outcome [5]: inactive | AC50 [6]: 21.8 µM (active) | outcome [7]: inactive | AC50 [8]: 50 µM (active) | AC50 [9]: 0.86 µM (active) | outcome [10]: inactive | outcome [11]: inactive | outcome [12]: inactive | outcome [13]: inactive | outcome [14]: inactive | AC50 [15]: 12.8 µM (active) | outcome [16]: inactive | outcome [17]: inactive | outcome [18]: inactive | outcome [19]: inactive

CC(C)(C)c1ccc(CSc2cnn(C(C)(C)C)c(=O)c2Cl)cc1
AC50 [1]: 0.188 µM (active) | AC50 [2]: 0.0129 µM (active) | outcome [3]: inactive | AC50 [4]: 50 µM (active) | outcome [5]: inactive | AC50 [6]: 0.0997 µM (active) | outcome [7]: inactive | AC50 [8]: 0.103 µM (active) | AC50 [9]: 0.583 µM (active) | outcome [10]: inactive | outcome [11]: inactive | outcome [12]: inactive | AC50 [13]: 0.128 µM (active) | outcome [14]: inactive | AC50 [15]: 5.23 µM (active) | outcome [16]: inactive | outcome [17]: inactive | outcome [18]: inactive | outcome [19]: inactive

CCCCC(CC)COC(=O)c1ccccc1C(=O)OCC(CC)CCCC (centres undefined)
outcome [1]: inactive | outcome [2]: inactive | outcome [3]: inactive | outcome [4]: inactive | outcome [5]: inactive | outcome [6]: inactive | outcome [7]: inactive | outcome [8]: inactive | outcome [9]: inactive | outcome [10]: inactive | outcome [11]: inactive | outcome [12]: inactive | outcome [13]: inactive | outcome [14]: inactive | outcome [15]: inactive | outcome [16]: inactive | outcome [17]: inactive | outcome [18]: inactive | outcome [19]: inactive

CC1=C(C(=O)Nc2ccccc2)SCCO1
outcome [1]: inactive | outcome [2]: inactive | outcome [3]: inactive | outcome [4]: inactive | outcome [5]: inactive | outcome [6]: inactive | outcome [7]: inactive | outcome [8]: inactive | outcome [9]: inactive | outcome [10]: inactive | outcome [11]: inactive | outcome [12]: inactive | outcome [13]: inactive | outcome [14]: inactive | outcome [15]: inactive | outcome [16]: inactive | outcome [17]: inactive | outcome [18]: inactive | outcome [19]: inactive

CN(C)C(=S)SSC(=S)N(C)C
outcome [1]: inactive | outcome [2]: inactive | outcome [3]: inactive | outcome [4]: inactive | outcome [5]: inactive | outcome [6]: inactive | outcome [7]: inactive | outcome [8]: inactive | outcome [9]: inactive | outcome [10]: inactive | outcome [11]: inactive | outcome [12]: inactive | outcome [13]: inactive | outcome [14]: inactive | outcome [15]: inactive | outcome [16]: inactive | outcome [17]: inactive | outcome [18]: inactive | outcome [19]: inactive

COP(=S)(OC)Oc1nc(Cl)c(Cl)cc1Cl
outcome [1]: inactive | outcome [2]: inactive | outcome [3]: inactive | AC50 [4]: 85.1 µM (active) | outcome [5]: inactive | outcome [6]: inactive | outcome [7]: inactive | outcome [8]: inactive | outcome [9]: inactive | outcome [10]: inactive | outcome [11]: inactive | outcome [12]: inactive | outcome [13]: inactive | outcome [14]: inactive | AC50 [15]: 33.5 µM (active) | outcome [16]: inactive | outcome [17]: inactive | outcome [18]: inactive | outcome [19]: inactive
